Screen size: about 5,500 compounds; about 2,000 (36%) were called active. Another 18% or so got no clear call; they are omitted. The list shows a part of the results. Values without a mark were called inactive. Rule as the data show it: active = normalized growth mostly below about 0.91 (no sharp cut-off); inconclusive = no clear call, values can overlap the other calls; inactive = mostly above about 0.92.
Test: chemical genetic growth profiling, strain panel (AID 1159580);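 also: tested at 20 µM; growth read once vehicle control cultures reached saturation at 30 °C; 1 = growth at the plate median or of vehicle wells; lower values mean less growth of the strain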
Conditions: S. cerevisiae deletion strains, growth OD

Question: With `CC(=O)CSc1nnc(-c2ccc(C(C)(C)C)cc2)n1-c1ccc(Cl)cc1` as the compound, how does the normalized growth (locus YAR019C, strain CDC15, hits give low values) read?
Answer: 0.982

Question: What about the normalized growth (locus YBL105C, strain PKC1, hits give low values) of the same compound?
Answer: 0.974

Question: And the normalized growth (locus YBR135W, strain CKS1, hits give low values)?
Answer: 0.973

Question: And the normalized growth (locus YBR136W, strain MEC1, hits give low values)?
Answer: 0.987

Question: And the normalized growth (locus YBR160W, strain CDC28, hits give low values)?
Answer: 0.976

Question: And the normalized growth (locus YDL017W, strain CDC7, hits give low values)?
Answer: 0.983

Question: What about the normalized growth (locus YDL028C, strain MPS1, hits give low values) of the same compound?
Answer: 0.976

Question: And the normalized growth (locus YDL101C, strain DUN1, hits give low values)?
Answer: 0.974

Question: What about the normalized growth (locus YDL108W, strain KIN28, hits give low values) of the same compound?
Answer: 0.982

Question: What about the normalized growth (locus YDL132W, strain cdc53, hits give low values) of the same compound?
Answer: 0.972

Question: And the normalized growth (locus YDL214C, strain PRR2, hits give low values)?
Answer: 0.959

Question: And the normalized growth (locus YDR052C, strain DBF4, hits give low values)?
Answer: 0.986

Question: And the normalized growth (locus YDR054C, strain cdc34, hits give low values)?
Answer: 0.971

Question: What about the normalized growth (locus YDR226W, strain ADK1, hits give low values) of the same compound?
Answer: 0.973

Question: And the normalized growth (locus YDR477W, strain SNF1, hits give low values)?
Answer: 0.958

Question: And the normalized growth (locus YER123W, strain YCK3, hits give low values)?
Answer: 0.953

Question: What about the normalized growth (locus YER133W, strain GLC7, hits give low values) of the same compound?
Answer: 0.969

Question: And the normalized growth (locus YFL009W, strain cdc4, hits give low values)?
Answer: 0.977

Question: What about the normalized growth (locus YFL029C, strain CAK1, hits give low values) of the same compound?
Answer: 0.987

Question: What about the normalized growth (locus YFR003C, strain YPI1, hits give low values) of the same compound?
Answer: 0.984

Question: And the normalized growth (locus YFR019W, strain FAB1, hits give low values)?
Answer: 1

Question: What about the normalized growth (locus YFR028C, strain CDC14, hits give low values) of the same compound?
Answer: 0.977

Question: What about the normalized growth (locus YGR040W, strain KSS1, hits give low values) of the same compound?
Answer: 0.965

Question: And the normalized growth (locus YGR052W, strain FMP48, hits give low values)?
Answer: 1.02

Question: What about the normalized growth (locus YGR092W, strain DBF2, hits give low values) of the same compound?
Answer: 0.987

Question: What about the normalized growth (locus YHR030C, strain SLT2, hits give low values) of the same compound?
Answer: 0.797 (active)

Question: What about the normalized growth (locus YHR079C, strain IRE1, hits give low values) of the same compound?
Answer: 0.99

Question: What about the normalized growth (locus YHR082C, strain KSP1, hits give low values) of the same compound?
Answer: 1.04

Question: And the normalized growth (locus YHR205W, strain SCH9, hits give low values)?
Answer: 0.976

Question: And the normalized growth (locus YIL147C, strain SLN1, hits give low values)?
Answer: 0.983

Question: What about the normalized growth (locus YJL095W, strain BCK1, hits give low values) of the same compound?
Answer: 0.926

Question: And the normalized growth (locus YJL128C, strain PBS2, hits give low values)?
Answer: 0.927

Question: And the normalized growth (locus YJL157C, strain FAR1, hits give low values)?
Answer: 0.986

Question: What about the normalized growth (locus YJR016C, strain ILV3, hits give low values) of the same compound?
Answer: 0.982

Question: And the normalized growth (locus YJR066W, strain TOR1 (second series), hits give low values)?
Answer: 0.984

Question: What about the normalized growth (locus YJR066W, strain TOR1, hits give low values) of the same compound?
Answer: 0.972

Question: What about the normalized growth (locus YKL048C, strain ELM1, hits give low values) of the same compound?
Answer: 0.969

Question: What about the normalized growth (locus YKL067W, strain YNK1, hits give low values) of the same compound?
Answer: 0.947

Question: What about the normalized growth (locus YKL101W, strain HSL1, hits give low values) of the same compound?
Answer: 0.973

Question: And the normalized growth (locus YKL193C, strain SDS22, hits give low values)?
Answer: 0.981

Question: What about the normalized growth (locus YKL203C, strain TOR2, hits give low values) of the same compound?
Answer: 1.05

Question: What about the normalized growth (locus YLR113W, strain HOG1, hits give low values) of the same compound?
Answer: 0.914

Question: What about the normalized growth (locus YLR133W, strain CKI1, hits give low values) of the same compound?
Answer: 0.99

Question: What about the normalized growth (locus YLR403W, strain SFP1, hits give low values) of the same compound?
Answer: 0.984

Question: And the normalized growth (locus YML070W, strain DAK1, hits give low values)?
Answer: 0.97

Question: And the normalized growth (locus YMR001C, strain CDC5, hits give low values)?
Answer: 0.985

Question: And the normalized growth (locus YMR205C, strain PFK2 (second series), hits give low values)?
Answer: 0.97

Question: And the normalized growth (locus YMR277W, strain FCP1, hits give low values)?
Answer: 0.978

Question: And the normalized growth (locus YNL006W, strain LST8, hits give low values)?
Answer: 0.98

Question: What about the normalized growth (locus YNL020C, strain ARK1, hits give low values) of the same compound?
Answer: 0.999

Question: And the normalized growth (locus YNL161W, strain CBK1, hits give low values)?
Answer: 0.984

Question: What about the normalized growth (locus YNL183C, strain NPR1, hits give low values) of the same compound?
Answer: 1.01

Question: What about the normalized growth (locus YNL207W, strain RIO2, hits give low values) of the same compound?
Answer: 0.988

Question: And the normalized growth (locus YNL222W, strain SSU72, hits give low values)?
Answer: 0.97

Question: What about the normalized growth (locus YNL307C, strain MCK1 (second series), hits give low values) of the same compound?
Answer: 0.996

Question: What about the normalized growth (locus YOL078W, strain AVO1, hits give low values) of the same compound?
Answer: 0.984

Question: And the normalized growth (locus YOL136C, strain PFK27, hits give low values)?
Answer: 0.983

Question: What about the normalized growth (locus YOR061W, strain CKA2, hits give low values) of the same compound?
Answer: 0.976

Question: What about the normalized growth (locus YOR119C, strain RIO1, hits give low values) of the same compound?
Answer: 0.98

Question: And the normalized growth (locus YOR231W, strain MKK1, hits give low values)?
Answer: 0.97

Question: And the normalized growth (locus YOR329C, strain SCD5, hits give low values)?
Answer: 0.977

Question: What about the normalized growth (locus YPL031C, strain PHO85, hits give low values) of the same compound?
Answer: 0.953

Question: What about the normalized growth (locus YPL153C, strain RAD53, hits give low values) of the same compound?
Answer: 0.972

Question: What about the normalized growth (locus YPL204W, strain HRR25, hits give low values) of the same compound?
Answer: 0.958

Question: What about the normalized growth (locus YPL209C, strain IPL1, hits give low values) of the same compound?
Answer: 0.984

Question: What about the normalized growth (locus YPL256C, strain CLN2, hits give low values) of the same compound?
Answer: 0.918

Question: What about the normalized growth (locus YPR025C, strain CCL1, hits give low values) of the same compound?
Answer: 0.976

Question: What about the normalized growth (locus YPR106W, strain ISR1, hits give low values) of the same compound?
Answer: 0.974

Question: And the normalized growth (locus YPR111W, strain DBF20, hits give low values)?
Answer: 0.965

Question: What about the normalized growth (strain NNK1, hits give low values) of the same compound?
Answer: 0.997

Question: What about the normalized growth (strain TSCII, hits give low values) of the same compound?
Answer: 0.99
